Results as given in PubChem BioAssay.

Test: COS7 lysate on small-molecule microarray, probe aHis, 635 nm (AID 1123);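 also: z-score combines 667nm fluorescence intensity with signal-to-noise per printed compound spot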
Conditions: COS7 cell lysate, fluorescence, higher = more signal

With `CN(C)CCCC[C@@H]1NC(=O)[C@H]2C[C@@H](C(=O)NCc3ccc(F)cc3)[C@@H](c3ccc(O)cc3)N2C1=O` as the compound, how does the composite z-score read?
The composite z-score was 2.25.

With `COC(=O)[C@@]1(Cc2ccc(F)cc2)[C@H]2c3cc(C(=O)N(C)C)n(CCO)c3C[C@H]2CN1C(=O)c1ccccc1` as the compound, how does the composite z-score read?
The composite z-score was 1.97.

Which composite z-score does the source give for `C=C(/C(=C/C[C@@H](OC(C)=O)c1ccccc1OCCO)c1cc(C(=O)OC)ccc1OC)C(C)C` here?
Its composite z-score is 0.335.

With `CCCCN1CC=CC23O[C@@H]4/C=C\CCC(C)OC(=O)C4[C@H]2C(=O)N(C(C)CO)[C@@H]3C1=O` (stereo partly drawn) as the compound, how does the composite z-score read?
The composite z-score was -0.986.

Which composite z-score does the source give for `NCCCC[C@@H]1NC(=O)[C@H]2C[C@@H](C(=O)NCc3ccc(F)cc3)[C@@H](c3cccc(OCCO)c3)N2C1=O` here?
Its composite z-score is 1.46.

Which composite z-score does the source give for `COc1cccc(C[C@H]2C[C@@H](CO[Si](C(C)C)(C(C)C)C(C)C)N3C(=O)[C@@]4(C(C)=O)O[C@@]23[C@@H]2C(=O)N(C)C(=O)[C@@H]24)c1` here?
The composite z-score was 0.332.

Which composite z-score does the source give for `CC#CCO[Si](C#CCCCCCC)(C(C)C)C(C)C` here?
Its composite z-score is -0.0607.

With `O=C1NC(=O)C2C1C=CC(C(O)c1ccc(F)cc1)N2Nc1ccccn1` (stereo not drawn) as the compound, how does the composite z-score read?
The composite z-score was 2.77.

Test: compound binding in COS7 lysate, probe aLAP1, primary screen, cell lysate, small-molecule microarray (AID 1124);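 also: lysate comes from COS7 cells expressing LAP1 and is applied at 0.3 µg/mL; score merges spot fluorescence near 667 nm with signal-to-noise over triplicate slides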
Conditions: probe aLAP1, fluorescence, higher = more signal

With `CCCCC=C[C@@H](NC(=O)c1ccc(C(F)(F)F)cc1)c1ccccc1` as the compound, how does the composite z-score read?
The composite z-score was -0.0554.

For `CC(c1ccccc1)C(O)C1C=CC2C(=O)N(c3ccccc3)C(=O)C2N1Nc1ccc(C#N)cc1` (stereo not drawn), which composite z-score is on record?
Its composite z-score is 0.359.

For `CC(C)(C)N1CC=CC23O[C@@H]4/C=C\CCCOC(=O)C4[C@H]2C(=O)N(CCCCCCO)[C@@H]3C1=O` (stereo partly drawn), which composite z-score is on record?
The composite z-score was 0.495.

With `COc1ccc(C(O)C2C=CC3C(=O)N(C)C(=O)C3N2Nc2ccc([N+](=O)[O-])cc2[N+](=O)[O-])cc1OCc1ccccc1` (stereo not drawn) as the compound, how does the composite z-score read?
The composite z-score was 0.53.

With `C=CC[C@]1(C(=O)N(C)C)COC(c2ccc(OCCCO)cc2)=N1` as the compound, how does the composite z-score read?
The composite z-score was 1.41.

For `C[C@@H](OCc1ccccc1)C1NC(=O)[C@@]23C(=O)N[C@@H](Cc4ccccc4)C2[C@H](C)[C@@]2(C)O[C@H]2C3/C=C/C/C=C\CNC(=O)[C@H](Cc2ccccc2)NC1=O` (stereo partly drawn), which composite z-score is on record?
Its composite z-score is -0.149.

For `COc1ccc([Si](C)(C)[C@H]2[C@H](CCO)O[C@@]3(C(=O)N(Cc4ccc(N5CCOC5=O)cc4)c4ccccc43)[C@@H]2C)cc1`, which composite z-score is on record?
Its composite z-score is 0.171.

With `C=CCC(OC(C)=O)[C@@H]1[C@@H](N(Cc2ccc(-c3ccccc3)cc2)C(=O)c2ccc(C)cc2)c2cc(OCCCO)ccc2N1C(=O)c1ccc2ccccc2c1` (stereo partly drawn) as the compound, how does the composite z-score read?
Its composite z-score is -0.031.

For `CC(C)C(=C=CC[C@@H](O)c1cccc(OCCO)c1)CCO`, which composite z-score is on record?
The composite z-score was 0.0157.

Which composite z-score does the source give for `COCCOC(=O)N1C(=O)[C@@]2(c3cc(C#CC4(O)CCCCCC4)ccc31)[C@H](c1ccc(OCCO)cc1)N1[C@H](c3ccccc3)[C@H](c3ccccc3)OC(=O)[C@H]1[C@@H]2C(=O)N1CCCCCCC1` here?
The composite z-score was 1.02.

Which composite z-score does the source give for `Cc1ccc(F)cc1S(=O)(=O)N[C@@H]1CCN(Cc2ccc3[nH]ccc3c2)C1` here?
Its composite z-score is -0.126.

With `C=C(COC)/C(=C/C[C@@H](OC(C)=O)c1ccccc1OCCO)c1cc(C(=O)OC)ccc1OC` as the compound, how does the composite z-score read?
Its composite z-score is 0.0845.

For `C=CCN1C(=O)[C@]2(O[C@H](CCO)[C@@H]([Si](C)(C)c3ccc(OC)cc3)[C@@H]2C)c2ccccc21`, which composite z-score is on record?
The composite z-score was -0.116.

For `COc1ccc(CCNC(=O)[C@@H]2c3ccccc3C(=O)N(CC34CC5CC(CC(C5)C3)C4)[C@H]2c2ccc(CO)cc2)cc1`, which composite z-score is on record?
The composite z-score was -0.0344.

With `C=CCC(OC(C)=O)[C@@H]1[C@@H](N(Cc2cccc3ccccc23)C(=O)c2ccc(C)cc2)c2cc(OCCCO)ccc2N1C(=O)c1ccc2ccccc2n1` (stereo partly drawn) as the compound, how does the composite z-score read?
Its composite z-score is 0.158.

For `COCCCNC(=O)[C@@H]1c2ccccc2C(=O)N(Cc2cc(C(F)(F)F)cc(C(F)(F)F)c2)[C@H]1c1ccc(CO)cc1`, which composite z-score is on record?
The composite z-score was -0.182.

For `CCOC(=O)C[C@H]1[C@H](OC(=O)c2ccc(C(=O)c3ccccc3)cc2)[C@@H](NC(=O)c2ccc3ccccc3c2)c2cc(OCCCO)ccc2N1C(=O)c1ccc2ccccc2n1`, which composite z-score is on record?
The composite z-score was 0.653.

Which composite z-score does the source give for `C=CCN1C(=O)[C@]2(O[C@H](CCn3cc([C@H](O)c4ccccc4)nn3)[C@@H]([Si](C)(C)c3ccc(OC)cc3)[C@@H]2C)c2cc(N3C(=O)c4cccc5cccc3c45)ccc21` here?
Its composite z-score is 0.389.

Which composite z-score does the source give for `CN(C)CCCC[C@@H]1NC(=O)[C@H]2C[C@@H](C(=O)O)[C@@H](c3cccc(OCCO)c3)N2C1=O` here?
Its composite z-score is 0.0206.

With `C=CCC(OC(C)=O)[C@@H]1[C@@H](N(Cc2ccc(-c3cccc(C(F)(F)F)c3)o2)C(=O)c2cccc3ccccc23)c2cc(OCCCO)ccc2N1C(=O)c1ccc2ccccc2c1` (stereo partly drawn) as the compound, how does the composite z-score read?
Its composite z-score is -0.278.

With `C=C(COC)/C(=C/C[C@H](OC(=O)c1ccncc1)c1ccc(OCCO)cc1)c1cc(C(=O)OC)ccc1OC` as the compound, how does the composite z-score read?
The composite z-score was 0.84.

With `COCCOC(=O)N1C(=O)[C@@]2(c3cc(C#CCC(C(=O)OC)C(=O)OC)ccc31)[C@H](C(=O)N1CCc3cc(OC)c(OC)cc3C1)[C@H]1C(=O)O[C@H](c3ccccc3)[C@H](c3ccccc3)N1[C@@H]2c1ccc(O)cc1` as the compound, how does the composite z-score read?
The composite z-score was 0.617.

With `Cc1ccc(S[C@]2(C(=O)NC3CC3)CC(=O)N(Cc3cc(C(F)(F)F)cc(C(F)(F)F)c3)[C@@H]2c2ccc(CO)cc2I)cc1` as the compound, how does the composite z-score read?
The composite z-score was 0.959.

Which composite z-score does the source give for `COc1ccc([Si](C)(C)[C@H]2[C@H](CCn3cc([C@H](O)c4ccccc4)nn3)O[C@@]3(C(=O)N(C)c4c(Br)cc(C)cc43)[C@@H]2C)cc1` here?
Its composite z-score is -0.112.

With `CCCCC(O)C1C=CC2C(=O)NC(=O)C2N1Nc1ccc(Cl)cc1Cl` (stereo not drawn) as the compound, how does the composite z-score read?
The composite z-score was 0.0614.

Which composite z-score does the source give for `C=CCC(OC(C)=O)[C@@H]1[C@@H](N(Cc2ccc(-c3ccccc3)cc2)C(=O)c2ccc(-c3ccccc3)cc2)c2cc(OCCCO)ccc2N1C(=O)c1ccc2ccccc2n1` (stereo partly drawn) here?
The composite z-score was 0.504.

For `COc1ccc([Si](C)(C)[C@H]2[C@H](CCO)O[C@@]3(C(=O)N(Cc4ccccc4)c4ccc(N(C=O)c5ccccc5)cc43)[C@@H]2C)cc1`, which composite z-score is on record?
Its composite z-score is 0.0964.

With `CN(C)CCCC[C@@H]1NC(=O)[C@H]2C[C@@H](C(=O)NCc3ccc(F)cc3)[C@@H](c3ccc(O)cc3)N2C1=O` as the compound, how does the composite z-score read?
Its composite z-score is 0.0507.

Which composite z-score does the source give for `COC(=O)[C@@]1(Cc2ccc(F)cc2)[C@H]2c3cc(C(=O)N(C)C)n(CCO)c3C[C@H]2CN1C(=O)c1ccccc1` here?
Its composite z-score is 1.21.

For `C=C(/C(=C/C[C@@H](OC(C)=O)c1ccccc1OCCO)c1cc(C(=O)OC)ccc1OC)C(C)C`, which composite z-score is on record?
The composite z-score was -0.394.

For `CCCCN1CC=CC23O[C@@H]4/C=C\CCC(C)OC(=O)C4[C@H]2C(=O)N(C(C)CO)[C@@H]3C1=O` (stereo partly drawn), which composite z-score is on record?
The composite z-score was 0.103.

With `NCCCC[C@@H]1NC(=O)[C@H]2C[C@@H](C(=O)NCc3ccc(F)cc3)[C@@H](c3cccc(OCCO)c3)N2C1=O` as the compound, how does the composite z-score read?
Its composite z-score is 0.251.

Which composite z-score does the source give for `COc1cccc(C[C@H]2C[C@@H](CO[Si](C(C)C)(C(C)C)C(C)C)N3C(=O)[C@@]4(C(C)=O)O[C@@]23[C@@H]2C(=O)N(C)C(=O)[C@@H]24)c1` here?
The composite z-score was -0.316.

With `CC#CCO[Si](C#CCCCCCC)(C(C)C)C(C)C` as the compound, how does the composite z-score read?
Its composite z-score is -0.529.

Which composite z-score does the source give for `O=C1NC(=O)C2C1C=CC(C(O)c1ccc(F)cc1)N2Nc1ccccn1` (stereo not drawn) here?
Its composite z-score is -0.393.
